This is an account of results in PubChem BioAssay AID651819 (National Center for Advancing Translational Sciences (NCATS), 2012).

Where “and” joins values, the source holds several entries; their conditions need not be identical. Equal entries are not always repeated. In all, about 360,000 compounds went through this assay and about 1,100 (0.31%) were called active. The sample holds actives, similar compounds and a random draw of the others, so the mix is not that of the screen. A number with no mark means an inactive call. Rule as the data show it: active = activity change below about -30%; inactive = the rest.
% is scaled to controls: 0 for no effect and ±100 for the full control effect.

In this assay the test system is cytosolic chaperonin (CCT/TRiC complex). Nature of the assay: High-Throughput Screening for Modulators of Cytosolic Chaperonin Activity. Conditions: purified chaperonin ATPase assay, HTRF ADP detection, 30 min; active compounds read low. The gist of the method:
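TRiC at 40 or 20 nM final (batch-dependent) in 30 mM Tris pH 7.4, 100 mM KCl, 5 mM MgCl2, 1 mM DTT, with compound at single 76 uM and 10 uM ATP, 30 min at 37 deg C. ADP detected by HTRF Transcreener, 665/615 ratio.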
(In general: TR-FRET usually uses a lanthanide donor and a delayed reading to cut background.)
Turning to `CC12CN(Cc3ccccc3)CC(C)(CN(Cc3ccccc3)C1)C2=NO`, the activity change was 1.91%.

For the molecule `CC(C)(C)C(=O)NC1CC2CCCC(C1)N2C(=O)Nc1ccccc1F` (stereo not drawn), the activity change was -5.23%.

For the molecule `C=CCN(N=Nc1cccc([N+](=O)[O-])c1)c1cccc([N+](=O)[O-])c1`, the activity change was -0.537%.

With `Nc1ccc(OCC(O)C[n+]2ccc(CCS(=O)(=O)[O-])cc2)cc1` (stereo not drawn), the activity change is -32.1% (active).

Take `COc1ccc(CCNS(=O)(=O)c2ccc(F)cc2)cc1OC`: the activity change was -67.3% (active).

Take `COc1ccc2c(C)cc3nnnn3c2c1`: the activity change is -38.8% (active).

Regarding `COC(=O)CN(c1nc(C)c(Cl)c(OC)n1)S(=O)(=O)c1ccc(C)cc1`, the activity change is 2.28%.

For the molecule `CC(=O)c1c(C)c[nH]c1C`, the activity change was 0.144%.

Turning to `COc1ccc(S(=O)(=O)N2CCOC2CNC(=O)C(=O)NCc2ccncc2)cc1OC` (stereo not drawn), the activity change is 0.662%.

In the case of `CN(C(=O)CC(NC(=O)c1ccccc1)(c1ccccc1)c1ccccc1)c1ccccc1`, the activity change was -1.61%.

As to `CC(C)(C)CN1C(=O)C(=O)NC[C@H]1Cc1cccc2ccccc12`, the activity change is -2.37%.

Regarding `O=C(CSCc1ccccc1Cl)NNC(=O)c1ccccc1`, the activity change is -0.322%.

Turning to `CN1CCN(CC#CCC2(O)c3ccccc3-c3ccccc32)CC1`, the activity change was -0.316%.

Regarding `O=C(Cn1c[n+](CC(=O)c2ccc([N+](=O)[O-])cc2)cn1)c1ccc([N+](=O)[O-])cc1`, the activity change was 1.85% and -0.852%.

On to `CC(O)(c1cccc(F)c1)c1nc(-c2ccc3c(c2)OCO3)cs1` (stereo not drawn), for which the activity change is -0.833%.

As for `CC1CCC2(CC1)NC(=O)N(CC(=O)c1cccn1C)C2=O` (stereo not drawn), the activity change is 0.876%.

For the molecule `CSCCC1NC2(C(=O)Nc3ccc(Cl)cc32)[C@@H]2C(=O)N(C3CCCC3)C(=O)[C@H]12` (stereo partly drawn), the activity change is 1.03%.

Regarding `COc1ccc(NC(=O)CS(=O)(=O)c2ccccc2)cc1`, the activity change is -61% (active).

Turning to `O=C(NCc1ccncc1)C(=O)NCC1OCCN1S(=O)(=O)c1ccc(Br)cc1` (stereo not drawn), the activity change is -45.4% (active).

In the case of `O=C(Nc1ccc(Cl)cc1)/C(=C1\CCCN1)[N+](=O)[O-]`, the activity change was 0.411%.

`Cc1occc1C(=O)Nc1cccc(S(=O)(=O)N2CCOCC2)c1`: the activity change is -3.31%.

With `Cc1ccc(CN2C(=O)CCC2C(=O)NCCCN2CCCCC2C)cc1` (stereo not drawn), the activity change is 0.0456%.

On to `CCc1ccc(CN(C)C(C)C(=O)Nc2ccc(S(=O)(=O)N3CCCC3)cc2)cc1` (stereo not drawn), for which the activity change is -0.65%.

As for `O=C(NCc1ccco1)C1CCCN(S(=O)(=O)c2cccc3nonc23)C1` (stereo not drawn), the activity change is -0.959%.

As for `CCOC(=O)C1CCN(C(=O)COc2cc(C)c(Br)c(C)c2)CC1`, the activity change is -2.02%.

With `O=C(NCCCN1CCCCCC1)C1CC(=O)N(C2CCCC2)C1` (stereo not drawn), the activity change was -44.9% (active).

Take `CCOC1CS(=O)(=O)CC1OCC` (stereo not drawn): the activity change was 0.485%.

Take `Cc1ccccc1NC(=O)C(C)c1ccc(-c2ccccc2)c(F)c1` (stereo not drawn): the activity change was -2.15%.

As for `CCN1CCN(C(C(=O)NC2CCCC2)c2cc3c(cc2[N+](=O)[O-])OCO3)CC1` (stereo not drawn), the activity change was -0.623%.

For `OC(c1ccccc1)c1nc(-c2cnc3ccccc3c2)cs1` (stereo not drawn), the activity change is -40.1% (active).

As to `O=C1CCC(=O)N1c1ccc(NCCc2ccccc2F)c([N+](=O)[O-])c1`, the activity change is -1.58%.

With `Cc1noc(C)c1S(=O)(=O)N1CCCC(C(=O)Nc2nccs2)C1` (stereo not drawn), the activity change was -0.498%.

Consider `CCOC(=O)[C@@H]1[C@H]2COc3ccc(Br)cc3[C@H]2N2C(=O)N(c3ccc(Cl)cc3)C(=O)[C@@]12C`, for which the activity change was -1.17%.

On to `COc1ccc(Nc2ncnc3sc(C)cc23)cc1`, for which the activity change is -82.2% (active).

In the case of `Cc1onc(-c2c(F)cccc2Cl)c1C(=O)Nc1cccc(S(=O)(=O)N2CCCCC2)c1`, the activity change was -0.204%.

In the case of `Cc1ccc(S(=O)(=O)NCC(=O)Nc2ccc3c(c2)OCCO3)cc1`, the activity change is -2.11%.

For the molecule `CSc1nnc2c(n1)OC(c1cn(C)c3ccccc13)N(C(C)=O)c1ccccc1-2` (stereo not drawn), the activity change was -0.161%.

Take `COc1ccc(C(CC(=O)Nc2ccc(C)cc2)NC(=O)C(F)(F)F)cc1` (stereo not drawn): the activity change was 0.31%.

Consider `COc1cc2nc(CN(C)Cc3ccc(F)cc3)[nH]c(=O)c2cc1OC`, for which the activity change is -1.05%.

Consider `O=C(NCCCN1CCOCC1)c1ccc2c(c1)N(Cc1cccc(F)c1)C(=O)c1ccccc1S2`, for which the activity change is -77.1% (active).

Regarding `COc1cccc(C(NC(C)=O)c2nc(-c3cnc4ccccc4c3)cs2)c1` (stereo not drawn), the activity change is 0.873%.

Turning to `O=C(NNC(=O)c1cccc(S(=O)(=O)Nc2ccc(Cl)cc2)c1)c1ccc(=O)[nH]c1`, the activity change is -0.309%.

Regarding `COC(=O)c1sccc1N/N=C(\C)c1ccc(F)c(Cl)c1`, the activity change is 0.343%.

For the molecule `CC1(C)CC[C@]2(C(=O)O)CC[C@]3(C)C(=CCC4[C@@]5(C)CC[C@H](O)C(C)(C)C5[C@H](O)C[C@]43C)[C@@H]2C1` (stereo partly drawn), the activity change was 0.294%.

In the case of `COc1ccc(-c2nc(CS(=O)(=O)CC(=O)NCc3cccc(Br)c3)c(C)o2)cc1`, the activity change was -0.857%.

With `COc1ccc(-c2csc(NC(=O)c3ccc(N4C(=O)CCC4=O)cc3)n2)cc1OC`, the activity change is -39.6% (active).

Take `Cc1cc(C(F)F)nn1CC(=O)NC1CCCCCC1`: the activity change is -0.636%.

Regarding `CCc1ccc(/C=N/NC(=O)c2ccc(OC3CCCC3)cc2)s1`, the activity change is -13.3%.

As for `Cc1ccc2[nH]c(=O)c(CN(C)S(=O)(=O)c3cccc4nonc34)cc2c1`, the activity change was -2.6%.

Turning to `CC(C)c1cccc(-c2csc(C(O)c3ccccc3)n2)c1` (stereo not drawn), the activity change is -0.363%.

For the molecule `COc1ccc(C(O)c2nc(-c3ccc4c(c3)OCO4)cs2)cc1` (stereo not drawn), the activity change was -0.395%.

Consider `CC(C)N1C(=O)C2C(C(=O)NC3CCCCC3)C3C=CC2(O3)C1C(=O)NC1CCCC1` (stereo not drawn), for which the activity change was -2.56%.

For the molecule `COc1c(Br)cc2c(C)c(C(=O)N3CCOCC3)oc2c1Br`, the activity change was -0.84%.

For the molecule `CCc1ccc(S(=O)(=O)NCC(O)COc2ccc(OC)cc2)cc1` (stereo not drawn), the activity change is 2.49%.

For `CN(C)C(=O)CCc1ccc2c3c([nH]c2c1)[C@]1(CCC2CCCC2)[C@@H](C(=O)N2CCOCC2)C[C@H](CC(=O)NCc2ccco2)C(=O)N1CC3`, the activity change is 0.536%.

For `O=C(CCN1C(=O)[C@@H]2Cc3ccccc3CN2C1=O)NCCc1ccccc1`, the activity change is -0.128%.

For the molecule `CCCN(C(=O)COC(=O)CNS(=O)(=O)c1ccc(NC(C)=O)cc1)C1CCS(=O)(=O)C1` (stereo not drawn), the activity change was -0.677%.

As to `Cc1cc(C(=O)NNC(=S)NC(C)c2ccccc2)cs1` (stereo not drawn), the activity change was -0.958%.

Consider `Cc1ccccc1CN1CCN(CC(=O)NCc2ccccn2)C1=O`, for which the activity change is 0.386%.

Regarding `O=C(c1ccc(Cl)cc1)n1cnc2ccccc21`, the activity change is -0.842%.

On to `Cc1ccc(-c2nc(CS(=O)(=O)CC(=O)NCc3ccc4c(c3)OCO4)c(C)o2)cc1`, for which the activity change was -39.8% (active).

For the molecule `Cc1cc(C)n2nc(C(=O)Nc3cccc(S(=O)(=O)N4CCOCC4)c3)nc2n1`, the activity change was -34.4% (active).

Consider `CC1=C(C(=O)OC(C)(C)C)C(c2ccc(Br)cc2)NC(=O)N1CCCC(=O)O` (stereo not drawn), for which the activity change was -0.201%.

With `Cc1cc(=O)oc2ccc(OCC(=O)O)cc12`, the activity change is -57.7% (active).

Take `CC(=O)Cn1ncc(N2CCOCC2)c(Br)c1=O`: the activity change was -7.2%.

In the case of `CC1CCN(c2ccc(S(=O)(=O)Nc3cc(C(=O)O)cc(C(=O)O)c3)cc2[N+](=O)[O-])CC1`, the activity change is -0.243%.

As for `CC(=O)c1c(C)n(-c2ccc(N(C)C)cc2)c2ccc(OCC(N)=O)cc12`, the activity change was 0.0827%.

As to `CC(Cc1cccs1)N(Cc1ccc(Cl)cc1)C(=O)c1ccncc1` (stereo not drawn), the activity change was 1.98%.

As to `CN(c1ccccc1)S(=O)(=O)c1ccc(C(=O)NCc2cccnc2)cc1`, the activity change is 0.104%.

Consider `COc1ccc(/C=C/C(=O)OCC(=O)NCc2cccs2)cc1OC`, for which the activity change was -2.94%.

For `CC(CO)(CO)NC(=O)c1ccc(=O)[nH]n1`, the activity change is 1.59%.

On to `Cc1nc2nc3c(cn2n1)C(=O)CC(c1ccccc1)C3` (stereo not drawn), for which the activity change is -0.882%.

On to `O=C1NC(c2ccccc2)=NC1(Nc1ccccn1)C(F)(F)F` (stereo not drawn), for which the activity change was -1.42%.

Regarding `Cc1c(CC(=O)NCC(=O)NCC(=O)O)c(=O)oc2cc3oc4c(c3cc12)CCCC4`, the activity change was -2.16%.

As to `Cc1ccc(CN2CC(C(=O)NNC(=O)Cn3ccc(C(F)(F)F)n3)CC2=O)cc1` (stereo not drawn), the activity change is -2.29%.

Regarding `COC(=O)c1ccc(Nc2ncnc3sccc23)cc1`, the activity change was -2.64%.

As to `O=C1CC(c2ccccc2)C(=O)N2C(=O)CC(c3ccccc3)C(=O)N12` (stereo not drawn), the activity change is -3.94%.

`CC(C)C(NC(=O)C1CCC(C(C)(C)C)CC1)C(=O)NCCCN1CCCCC1` (stereo not drawn): the activity change is 0.128%.

In the case of `COc1ccc(CCNC(=O)CCc2ccccc2O)cc1OC`, the activity change was -0.891%.

Turning to `CCCc1ccc(OCC(O)CN2CCN(C(=O)OCC)CC2)cc1` (stereo not drawn), the activity change is 0.305%.

`CC1=C(C(=O)NC2CC(C)(C)Cc3c2cnn3-c2ccc(C)cc2)OCCO1` (stereo not drawn): the activity change is -89.1% (active).

Consider `Cc1ccc2nc(-c3ccncc3)cc(C(=O)Nc3ccc(OC(F)F)cc3)c2c1`, for which the activity change is -2.42%.

For `Cc1ccccc1CNC(=O)CCC(=O)N1Cc2ccccc2Oc2ncccc21`, the activity change is -84.3% (active).

For `COc1cc(Cl)c(C)cc1NC(=O)CSc1nnc(-c2ccco2)n1CC(C)C`, the activity change is -2.06%.

For `Brc1ccc(-c2csc(N/N=C/c3ccc4c(c3)OCO4)n2)cc1`, the activity change is -49.7% (active).

Consider `Cc1n[nH]c(=O)n1-c1ccc(C(C)C)cc1`, for which the activity change was 0.471%.

In the case of `COc1ccc(NC(=O)CSc2nnnn2-c2cccc(OC)c2)cc1`, the activity change was 1.8%.

For `Cc1n[nH]c(=O)n1-c1ccc(Oc2ccccc2)cc1`, the activity change was -105% (active).
